By inhibition is commonly meant the change of the read-out against control, counted positive when it falls.

We go through 89 molecules from PubChem BioAssay AID588689 (Southern Research Specialized Biocontainment Screening …, 2011).

The assay has as its target Genome polyprotein (Dengue virus type 2 (strain 16681-PDK53)) (UniProt P29991). The assay can be described thus: flavivirus cap methylation enzyme inhibition – biochemical, confirmation dose response, primary screen (AID 588689). To be noted: Dengue-2 NS5 methyltransferase capping enzyme assay, at 25 µM, stronger effect = higher value.
The mark [1] stands for this setting: measured here: pilot screen replicate inhibition.

Molecules are shown by their SMILES. Among all 340,000 compounds or so, about 1,000 (0.29%) were called active. Rule as the data show it: inconclusive = inhibition above about 29% without an active follow-up result; inactive = below that. Not all results are given here. Entries with a potency or affinity are not part of this list.

Take `O=C(N/N=C/c1cc(Br)c(Br)o1)c1cc2ccccc2o1`: the inhibition is -5.43% (inactive).
As to `O=C1CCC[C@@H]2C[C@@]3(C[C@@H]4CCN1[C@H]24)Nc1cc(Cl)ccc1NC3=NCc1ccccc1`, the inhibition is -11.9% (inactive).
Take `O=C(NCCCc1ccccc1)c1cccc(NC(=O)C2CCCCC2)c1`: the inhibition is -8.46% (inactive).
In the case of `COc1ccc(C2=NN(C(=O)c3ccc(Cl)c([N+](=O)[O-])c3)C(c3ccccc3)C2)cc1` (configuration not stated), the inhibition was -4.55% (inactive).
For the molecule `Cc1ccc(NC(=S)NN2CCN(C)CC2)c(C)c1`, the inhibition was 3.57% (inactive).
As to `Cn1c2cc(C#N)sc2c2cnn(Cc3ccc(F)cc3)c(=O)c21`, the inhibition was -9.27% (inactive). For the same molecule, the inhibition under setting [1] was -3.06%.
As to `Cc1ccccc1-c1cc(C(=O)NCc2cccc(C(F)(F)F)c2)n(CC2CC(c3cccnc3)=NO2)n1` (configuration not stated), the inhibition was 5.79% (inactive).
Take `CCOc1ccccc1C=NNc1ccc([N+](=O)[O-])cn1`: the inhibition was -10.8% (inactive).
On the same count and under the same terms, the value for `Cc1ccc(-c2cc(C(=O)N3CCC(C)CC3)c3ccccc3n2)cc1` was -0.67% (inactive).
Turning to `COc1nnc(-c2ccccc2)s1`, the inhibition was -4.6% (inactive).
The same measure, in the same setting: in the case of `Cc1ccc(S(=O)(=O)N2[C@@H](c3ccc(Br)cc3)C(C(=O)O)=CC[C@H]2c2ccc(Cl)cc2)cc1` it was 26.7% (inactive); in that of `O=C(O)C1=CC[C@@H](c2ccc(Cl)cc2)N(S(=O)(=O)c2ccc(Cl)cc2)[C@H]1c1ccccc1`, 15.7% (inactive).
Same read-out and setting: the value for `CCCCC1CCC(C(=O)NCC(c2ccco2)N2CCOCC2)CC1` (configuration not stated) was -3.1% (inactive); that for `CCCCn1c(=O)c(C(=O)OCC)c(O)c2ccccc21` was 3.24% (inactive).
The same measure, in the same setting: in the case of `CCCCCn1c(=O)c(C(=O)OCC)c(O)c2ccccc21` it was -0.68% (inactive); in that of `CCn1c(=O)c(-c2ccccc2)c(O)c2ccccc21`, 0% (inactive).
Regarding `CCCCn1c(=O)c(-c2ccccc2)c(O)c2ccccc21`, the inhibition was -4.09% (inactive).
On the same count and under the same terms, the value for `O=C1C(=Cc2ccncc2)CCCc2ccccc21` was -20.6% (inactive); that for `O=C(NC(=S)N1CCCCCC1)c1cccc([N+](=O)[O-])c1` was -2.29% (inactive).
On the same count and under the same terms, in the case of `O=C(Cn1cc(C(F)(F)F)ccc1=O)NCCc1ccc(Cl)cc1Cl` it was -0.73% (inactive); in that of `O=C(/C=C/c1ccccc1)C1C(=O)c2ccccc2C1=O`, -1.46% (inactive); in that of `Cc1ccc(/C=C/C(=O)C2C(=O)c3ccccc3C2=O)cc1`, 13.3% (inactive).
The same measure, in the same setting: the value for `Cc1ccc(C)c(N2CCN(C(=O)C3CCCN(S(=O)(=O)c4c(C)noc4C)C3)CC2)c1` (configuration not stated) was -2.75% (inactive); that for `O=C(O)c1ccc(NCCC2=CCCCC2)c([N+](=O)[O-])c1` was 5.44% (inactive).
For `O=C(NCCC1=CCCCC1)c1ccc(Cl)c([N+](=O)[O-])c1`, the inhibition was 0% (inactive).
With `Nc1c(C(=O)N/N=C/c2ccccc2)cnn1-c1ccccc1`, the inhibition is 1.53% (inactive).
Same read-out and setting: in the case of `COc1cccc(NS(=O)(=O)c2ccc3c(c2)NC(=O)CC(=O)N3)c1` it was -10.6% (inactive); in that of `CC(=O)c1ccc2c(c1)C1C=CCC1C(c1ccc(S(=O)(=O)N3CCOCC3)cc1)N2` (configuration not stated), 11.6% (inactive); in that of `COc1cccc(NS(=O)(=O)c2ccc3c(c2)CC(=O)N3)c1`, -6.98% (inactive).
Still for that read-out and setting: the value for `COc1ccc(C(=O)N/N=C(\C)c2ccc3c(c2)C2C=CCC2C(c2ccccc2)N3)cc1` (configuration not stated) was 2.59% (inactive).
The same measure, in the same setting: the value for `O=C(O)c1ccc2c(c1)C1C=CCC1C(c1cc3c(cc1Br)OCO3)N2` (configuration not stated) was 6.19% (inactive); that for `COC(=O)c1ccc(C2Nc3ccc(/C(C)=N/NC(=O)C(OC)c4ccccc4)cc3C3C=CCC32)cc1` (configuration not stated) was -4.05% (inactive); that for `O=C(O)c1ccc(NS(=O)(=O)c2ccc3c(c2)OCCCO3)cc1` was -0.76% (inactive).
For `COc1ccc(NS(=O)(=O)c2ccc(NS(=O)(=O)c3cccc(C(=O)O)c3)cc2)cc1`, the inhibition is 0% (inactive).
On the same count and under the same terms, in the case of `COc1ccc(CN2C3CCCC2CC(NC(=O)Nc2ccccc2)C3)cc1` (configuration not stated) it was -8.9% (inactive); in that of `CCN(CC(=O)Nc1ccc2c(c1)OCCO2)S(=O)(=O)c1ccc(F)cc1`, -12.2% (inactive); in that of `CCN(CC)S(=O)(=O)c1ccc(C(=O)NCCOC(=O)c2ccc(F)cc2F)cc1`, 8.01% (inactive).
As for `COc1ccccc1NS(=O)(=O)c1ccc2c(c1)OCCO2`, the inhibition was -2.93% (inactive).
On the same count and under the same terms, in the case of `Cc1ccc(S(=O)(=O)N2CCCCC2)cc1C(=O)NCc1ccc(S(N)(=O)=O)cc1` it was 4.65% (inactive); in that of `COc1ccc(/C(O)=C2\C(=O)C(=O)N(CC3CCCO3)C2c2cc(OC)ccc2OC)cc1` (configuration not stated), -3.45% (inactive); in that of `O=C(NCCC1=CCCCC1)c1cnc2n(c1=O)CCS2`, 3.21% (inactive).
Consider `COc1ccccc1C(=O)NC(=O)COC(=O)Cc1n[nH]c(=O)c2ccccc12`, for which the inhibition is 3.6% (inactive).
Same read-out and setting: the value for `COc1ccc(NS(=O)(=O)c2cc([N+](=O)[O-])ccc2N/N=C\c2c(C)[nH]c3ccccc23)cc1` was -20.6% (inactive).
For the molecule `COc1ccc(S(=O)(=O)NCc2ccccn2)cc1Br`, the inhibition is 2.64% (inactive). Also, the inhibition under setting [1] amounted to 3.33%.
In the case of `CSC1=C(C#N)C(=O)NC(c2ccc(Cl)cc2)S1` (configuration not stated), the inhibition was -3.83% (inactive).
Same read-out and setting: in the case of `N#CC1=C(Nc2ccccc2Cl)SC(c2ccccc2O)NC1=O` (configuration not stated) it was -11.1% (inactive); in that of `Cc1c([N+](=O)[O-])cc(N2C(=O)C=CC2=O)cc1[N+](=O)[O-]`, 8.16% (inactive); in that of `Cc1cc(N2C(=O)C=CC2=O)c([N+](=O)[O-])cc1C`, -13.6% (inactive).
Take `COc1ccc(-c2ccc(NS(=O)(=O)c3ccc([N+](=O)[O-])cc3)cc2)nn1`: the inhibition was 5.43% (inactive).
Take `COc1ccc(-n2nc(C(=O)NCC(=O)NCC3CCCO3)c3ccccc3c2=O)cc1` (configuration not stated): the inhibition was -4.8% (inactive). In addition, the inhibition under setting [1] was -2.44%.
Regarding `Cc1ccc(C2(C(F)(F)F)NC(=O)N3N=C4CCCCCN4C3=C2C#N)cc1` (configuration not stated), the inhibition is 7.4% (inactive).
Still for that read-out and setting: in the case of `COc1ccc(/C=C2\SC(=S)N(CCC(=O)Nc3ccccc3C(=O)O)C2=O)cc1` it was -2.62% (inactive); in that of `Cc1ccc(/C=C2\SC(=S)N(CCCC(=O)Nc3ccccc3C(=O)O)C2=O)cc1`, 15.4% (inactive).
The same measure, in the same setting: the value for `COc1ccc(/C=C2\SC(=S)N(CCCC(=O)Nc3ccccc3C(=O)O)C2=O)cc1OC` was -34.8% (inactive).
For the molecule `CCOc1ccc(/C=C2/SC(=S)N(CCC(=O)Nc3ccc(C(=O)O)cc3)C2=O)cc1`, the inhibition was -7.39% (inactive).
The same measure, in the same setting: in the case of `CCc1ccc(/C=C2\SC(=S)N(CCCC(=O)Nc3ccc(C(=O)O)cc3)C2=O)cc1` it was 17.8% (inactive).
As for `COc1ccc(/C=C2/SC(=S)N(CCCC(=O)Nc3ccccc3C(=O)O)C2=O)cc1`, the inhibition was 12.5% (inactive).
Take `COc1ccc(CNC(=O)COC(=O)C(CCSC)NC(=O)c2ccco2)cc1OC` (configuration not stated): the inhibition is 0% (inactive).
On the same count and under the same terms, in the case of `O=C(c1cc(C2CC2)nn1-c1ccccc1)N1CCN(Cc2ccccc2F)CC1` it was -3.6% (inactive).
For `Cc1cc(C(=O)COC(=O)c2n[nH]c(=O)c3ccccc23)c(C)n1C(C)C`, the inhibition is -4.04% (inactive).
The same measure, in the same setting: the value for `CCOc1ccc(N(CC(=O)NC2CCCCC2C)S(=O)(=O)c2c(C)noc2C)cc1` (configuration not stated) was -4.39% (inactive); that for `O=C1C(=NO)CCCc2ccccc21` was -3.23% (inactive).
Still for that read-out and setting: the value for `O=C1/C(=N\O)Cc2ccccc21` was -5.15% (inactive); that for `O=C(O)CC1SC(N/N=C/c2ccc(Br)cc2)NC1=O` (configuration not stated) was 3.06% (inactive).
On the same count and under the same terms, in the case of `COc1ccc(OC)c(S(=O)(=O)N(C)CC(=O)N2CCCCC2)c1` it was -7.78% (inactive).
For the molecule `CC(C)C1C(=O)N(Cc2cn(CCC3OCCO3)nn2)CCS(=O)(=O)N1Cc1ccc(-c2ccc(Cl)c(Cl)c2)cc1` (configuration not stated), the inhibition is -2.32% (inactive).
Still for that read-out and setting: in the case of `CN=c1scc(C)n1/N=C/c1cc(Br)c(O)c(Br)c1` it was -1.49% (inactive); in that of `Oc1ccc(/C=N/n2c(-c3ccccc3)n[nH]c2=S)cc1Br`, 13.5% (inactive); in that of `Cc1c(Br)c(O)c(Br)c(O)c1/C=N/n1c(-c2ccccc2)n[nH]c1=S`, 21.5% (inactive).
On to `Oc1c(Br)cc(Br)cc1/C=N/n1c(-c2ccccc2)n[nH]c1=S`, for which the inhibition was -12.7% (inactive).
Still for that read-out and setting: in the case of `COc1ccccc1N1C(=O)CC(N2CCN(c3ccc(F)cc3)CC2)C1=O` (configuration not stated) it was -6.31% (inactive); in that of `O=C(CN(Cc1ccccc1Cl)C(=O)c1csnn1)NCc1ccc2c(c1)OCO2`, -1.47% (inactive); in that of `Cc1ccc(-c2cn3nc(C)c(C)nc3n2)cc1`, -9.37% (inactive).
Same read-out and setting: in the case of `Cc1nc2nc(-c3ccccc3)cn2nc1C` it was -1.38% (inactive); in that of `COc1ccc(C(=O)N(CC(=O)NC(C)(C)C)c2ccc3c(c2)OCCO3)cc1OC`, -3.24% (inactive).
With `Cn1c(-c2ccccc2)cc(=NNS(C)(=O)=O)c2cc(S(=O)(=O)O)ccc21`, the inhibition was 7.43% (inactive).
Consider `Oc1ccc2ccccc2c1CN1CCCCC1`, for which the inhibition was -0.78% (inactive).
Same read-out and setting: in the case of `Oc1ccc(CN2CCCCC2)nc1-c1ccccc1` it was -3.27% (inactive); in that of `c1ccc(-c2ccc(-c3csnn3)cc2)cc1`, 0.69% (inactive).
As for `COc1ccc(S(=O)(=O)Nc2ccc(O)c3ccccc23)cc1`, the inhibition was 70.6% (inactive).
On to `CCOc1ccc(S(=O)(=O)Nc2ccccc2SC)cc1`, for which the inhibition was 6.41% (inactive).
The same measure, in the same setting: in the case of `COc1ccc(S(=O)(=O)c2c(C)c(NS(=O)(=O)c3ccccc3)cc(C)c2O)cc1` it was -5.22% (inactive).
Still for that read-out and setting: in the case of `CCOC(=O)c1ccccc1NS(=O)(=O)c1ccc(OCC)cc1` it was -6.45% (inactive); in that of `CC1(c2ccc(Cl)cc2)NC(=O)N(CC(=O)NCCC2=CCCCC2)C1=O` (configuration not stated), -2.9% (inactive).
Still for that read-out and setting: in the case of `COc1ccc(-n2c(=S)[nH]c3cc(C(=O)Nc4cc(C(N)=O)ccc4OC)ccc3c2=O)c(OC)c1` it was -13.4% (inactive); in that of `COc1cc(N)c(Cl)cc1C(=O)OCC(=O)NC1CCCC1`, -6.23% (inactive); in that of `CC(C)c1ccc(NC2CCCN(C(=O)CN3CCCC3=O)C2)cc1` (configuration not stated), -7.87% (inactive).
For the molecule `C=CCNC(=S)NNC(=O)c1csc(C)c1CC`, the inhibition was 2.43% (inactive).
Same read-out and setting: in the case of `CCOc1ccc(NC(=O)CN(C)C(=O)C2=COCCO2)cc1OCC` it was -3.6% (inactive).
